Rows were chosen to be rich in hits. Some 2.1% of all compounds tested hit in one or more screens of this group.
NSD2 inh: inhibitors of human histone methyltransferase NSD2. NSD2 peptide methylation, AlphaScreen, 120 min. inhibition, % at 12.5 µM. O96028. hit rate 0.54% among 310,000. AID 743445; in the data active = inhibition above about 50%
SIRT5 inh: inhibitors of human sirtuin-5 desuccinylase | hit rate 1.1% among 330,000 | inhibition, % at 15 µM | AID 652115 | Purified SirT5, succinyl-peptide AMC, trypsin-coupled fluorescence; in the data active = inhibition above about 15%
Target sequence (Q9NXA8 whole entry, looked up): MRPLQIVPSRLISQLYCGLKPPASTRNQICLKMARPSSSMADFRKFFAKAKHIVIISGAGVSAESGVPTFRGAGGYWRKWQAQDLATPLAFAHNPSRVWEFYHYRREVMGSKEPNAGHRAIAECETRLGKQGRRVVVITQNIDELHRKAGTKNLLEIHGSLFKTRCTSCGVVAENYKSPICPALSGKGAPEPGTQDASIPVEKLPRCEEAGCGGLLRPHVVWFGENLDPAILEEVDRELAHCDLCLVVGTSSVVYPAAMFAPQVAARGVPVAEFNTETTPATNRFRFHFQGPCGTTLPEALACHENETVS
Casp6 inh: blocks human caspase-6 cleavage activity | inhibition, % at 12.5 µM | P55212 | purified caspase-6, Z-VEID-R110 cleavage fluorescence | hit rate 0.53% among 350,000;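 active = mean inhibition across replicates at least about 35%, with every replicate also reaching that limit, limit read from the data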
Target sequence (P55212 24-179 limits assumed): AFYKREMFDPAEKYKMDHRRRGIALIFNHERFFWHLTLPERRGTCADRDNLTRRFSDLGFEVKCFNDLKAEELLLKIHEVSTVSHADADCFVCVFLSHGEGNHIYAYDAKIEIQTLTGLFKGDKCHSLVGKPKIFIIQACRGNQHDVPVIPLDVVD
Target sequence (P55212 194-293 limits assumed): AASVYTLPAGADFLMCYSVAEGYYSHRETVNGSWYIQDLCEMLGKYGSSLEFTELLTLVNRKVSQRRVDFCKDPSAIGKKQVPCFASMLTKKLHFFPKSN
ARNT TACC3 PPI: disruptors of human ARNT/TACC3 interaction; hit rate 0.66% among 390,000; inhibition, % at 9.99 µM; AlphaScreen His-ARNT PAS-B/GST-TACC3 binding, luminescence; TACC3 fragment carries E629A point mutation;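 active = mean inhibition of replicates at least 50% and at least half of replicates each reaching 50%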
PfHsp90 set2: inhibits growth of yeast expressing Plasmodium falciparum Hsp90; S. cerevisiae expressing PfHsp90, BacTiter-Glo ATP, 48 h; yeast lacking PDR1 and PDR3 efflux regulators; hit rate 0.32% among 310,000; inhibition, % at 9.4 µM;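 active = every replicate shows inhibition above about 80%, whatever the replicate mean, limit read from the data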
Each line names hits and unclear results; the compound was inactive in the other large screens; ! = not active in a repeat.

CCCNC(=O)C[C@@H]1C[C@H]2c3cc(NC(=O)c4cccnc4)ccc3O[C@H]2[C@H](CO)O1	none (no result: NSD2 inh, SIRT5 inh, Casp6 inh, PfHsp90 set2)
CO[C@H]1CN(C)C(=O)c2cc(NC(=O)NC(C)C)ccc2OC[C@@H](C)N(C(=O)CC2CC2)C[C@@H]1C	SIRT5 inh 20 (no result: NSD2 inh, PfHsp90 set2)
O=C(O)COc1ccccc1/C=N/NC(=O)CSc1nnc(SCc2cccc3ccccc23)s1	SIRT5 inh 17.1, Casp6 inh 36.9
COc1ccc(S(=O)(=O)Nc2ccc3c(c2)C(=O)N([C@@H](C)CO)C[C@H](C)[C@@H](CN(C)C(=O)Nc2ccc(F)cc2)OCCCC[C@H](C)O3)cc1	SIRT5 inh 16.1 (no result: NSD2 inh, PfHsp90 set2)
COc1cnc(-c2ccccn2)nc1Oc1ccc(Cl)c2ccccc12	ARNT TACC3 PPI 17 (no result: SIRT5 inh, Casp6 inh, PfHsp90 set2)
COC(=O)C1=C(C)N(Cc2ccccc2C(F)(F)F)C(=NCc2ccc3c(c2)OCO3)NC1c1ccc(C(F)(F)F)cc1 (centres undefined)	none (no result: ARNT TACC3 PPI, PfHsp90 set2)
COc1cc2c(C#N)c(N3CCOCC3)nc(N)c2c(N)n1	ARNT TACC3 PPI 69 (no result: SIRT5 inh, Casp6 inh)
COc1cccc(C(=O)Oc2ccc(N3C(=O)CCC3=O)c(C)c2)c1	SIRT5 inh 15.6
C[C@@H]1CN([C@H](C)CO)C(=O)c2cc(Br)cnc2O[C@H]1CN(C)Cc1cccnc1	none (no result: NSD2 inh, PfHsp90 set2)
Oc1ccc(/C=N/NC(=S)NCCN2CCOCC2)c(O)c1	ARNT TACC3 PPI 60
CCOc1cc(C(=O)OCc2cccc(OC)c2OC)ccc1OCC(=O)N1CCOCC1	SIRT5 inh 15.8
CC(=O)N(C)C[C@H]1Oc2cc(C#Cc3cccnc3)ccc2S(=O)(=O)N([C@@H](C)CO)C[C@@H]1C	none (no result: NSD2 inh, PfHsp90 set2)
COc1cccc(/C=N/NC(=O)Cn2nc(C)c([N+](=O)[O-])c2C)c1O	ARNT TACC3 PPI 65
Cc1noc(C)c1S(=O)(=O)Nc1ccc2c(c1)C(=O)N([C@@H](C)CO)C[C@@H](C)[C@@H](CN(C)Cc1ccc(C(F)(F)F)cc1)OCCCC[C@@H](C)O2	SIRT5 inh 27 (no result: NSD2 inh, PfHsp90 set2)
CC(C)N(C(=O)[C@H]1C[C@H](CC(=O)NCc2cccc(C(F)(F)F)c2)C(=O)N2CCc3c([nH]c4cc(CCC(=O)N(C)C)ccc34)[C@]12C)C(C)C	SIRT5 inh 23.7 (no result: NSD2 inh)
CC1(C)CC(=O)C(N=Nc2ccc(F)cc2)=C(O)C1	SIRT5 inh 30
CC(C)NC(=O)N(C)C[C@H]1Oc2ccc(NC(=O)CCCCCC(=O)Nc3ccccc3N)cc2C(=O)N([C@H](C)CO)C[C@H]1C	none (no result: NSD2 inh, PfHsp90 set2)
C[C@@H]1CN([C@@H](C)CO)C(=O)c2cc(NS(C)(=O)=O)ccc2O[C@H]1CN(C)Cc1ccc(C(=O)Nc2ccccc2N)cc1	none (no result: NSD2 inh, SIRT5 inh, PfHsp90 set2)
O/N=C/c1ccc2cccc(O)c2n1	ARNT TACC3 PPI 57.2
COC(=O)C[C@@H]1CC[C@H](NS(=O)(=O)c2ccc(OC)cc2)[C@@H](CO)O1	none (no result: NSD2 inh, PfHsp90 set2)
C[C@H](CO)N1C[C@H](C)[C@@H](CN(C)C(=O)Nc2ccc3c(c2)OCO3)Oc2ncc(-c3cncnc3)cc2C1=O	none (no result: NSD2 inh, PfHsp90 set2)
CCOc1ccc(NC(=O)c2c(NC(=O)CNCCN3CCOCC3)sc3c2CCC3)cc1	ARNT TACC3 PPI 63.9
COc1ccc(Nc2c3c(nc4ccc(C)cc24)CCC3)cc1	SIRT5 inh 25.2 (no result: Casp6 inh)
Cc1ccc(S(=O)(=O)NCC2CCCO2)cc1 (centres undefined)	none
Cc1ccc(S(=O)(=O)N2C[C@@H](O)COC[C@H]3O[C@@H](CC(=O)N[C@H]4CCN(Cc5ccccc5)C4)CC[C@@H]32)cc1	none (no result: NSD2 inh, PfHsp90 set2)
C#CCOCCOCCOCCNc1nc(N2CCN(C(=O)[C@H](Cc3ccc(O)cc3)n3cc([C@@H](N)C(C)CC)nn3)CC2)nc(N2CCN(C(=O)[C@H](CCCCN)n3cc([C@@H](N)CO)nn3)CC2)n1 (some centres undefined)	ARNT TACC3 PPI 46 (no result: NSD2 inh, SIRT5 inh, Casp6 inh)
COc1ccc(NC(=O)CN(c2ccc(Cl)cc2)S(C)(=O)=O)cc1OC	SIRT5 inh 24.7
COc1ccccc1S(=O)(=O)Nc1cc(S(=O)(=O)N2CCCCC2)ccc1N1CCOCC1	SIRT5 inh 17.3 (no result: Casp6 inh, PfHsp90 set2)
Oc1ccc(/C=N\Nc2cc(N3CCOCC3)nc(N3CCOCC3)n2)c(O)c1	NSD2 inh 153 (no result: ARNT TACC3 PPI)
CCCNC(=O)C[C@@H]1CC[C@H]2[C@@H](COC[C@@H](O)CN2C(=O)C2CCOCC2)O1	none (no result: NSD2 inh, PfHsp90 set2)
CC(CC(=O)Nc1ccc2c(c1)c(=O)n(C)n2-c1ccc2ccccc2c1)C(F)(F)F (centres undefined)	SIRT5 inh 21.0 (no result: ARNT TACC3 PPI, PfHsp90 set2)
O=C(NCc1ccncc1)c1ccc(OCc2ccccc2)cc1	Casp6 inh 36 (no result: SIRT5 inh)
COc1ccc(NC(=O)Nc2cccc3c2O[C@@H](CN(C)C)[C@H](C)CN([C@H](C)CO)C3=O)cc1	none (no result: NSD2 inh, PfHsp90 set2)
Cc1cccc(C(=O)Nc2cccc(NC(=O)c3ccccc3)c2)c1	Casp6 inh 54
NC(=O)C1CCN(C2=C(NS(=O)(=O)c3ccccc3)C(=O)c3ccccc3C2=O)CC1	none
C[C@@H]1CN([C@H](C)CO)C(=O)Cc2cc(NS(=O)(=O)c3cccs3)ccc2O[C@H]1CN(C)S(=O)(=O)c1ccc(F)cc1	none (no result: NSD2 inh, PfHsp90 set2)
COc1cc(CNC(C)c2ccccc2)c(Br)cc1OCC(N)=O (centres undefined)	Casp6 inh 80.3
CCc1ccc(NC(=O)CSc2ccc(-c3ccccn3)nn2)cc1	ARNT TACC3 PPI 50.7 (no result: PfHsp90 set2)
Cc1c(Cc2ccccc2)c(=O)oc2cc(O)ccc12	none
C[C@H](CO)N1C[C@H](C)[C@H](CN(C)C(=O)Cc2ccccc2)OCCCC[C@H](C)Oc2ccc(NC(=O)Nc3ccc4c(c3)OCO4)cc2C1=O	none (no result: NSD2 inh, PfHsp90 set2)
